# Screening data (PubChem BioAssay)
# A selection: hits, their analogues and other compounds. The true share with any hit is near 1.2%.
# Casp6 inh – inhibitors of human caspase-6; P55212; purified caspase-6, Z-VEID-R110 cleavage fluorescence; inhibition, % at 12.5 µM; actives 0.53% (n = 350,000); AID 686996;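 active = mean inhibition across replicates at least about 35%, with every replicate also reaching that limit, limit read from the data; inconclusive = only one of the two criteria met; inactive = neither criterion met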;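 note: 0% = median of neutral control wells and 100% = no fluorescence left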
# RAD54 inh – blocks human RAD54 Holliday junction branch migration; inhibition, % at 10.4 µM; FAM/BHQ fluorescence; AID 602329; actives 0.14% (n = 360,000);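 active = mean normalized replicate activity at least 40 and at least half of replicates scoring 40 or more; inconclusive = only one of the two criteria met; inactive = mean below 40 and under half of replicates reaching 40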;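 note: 0% = median of neutral control wells and 100% = median of positive control wells; inhibitors cause a drop in the FAM fluorescence signal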
# Target sequence (Q92698 whole entry, looked up): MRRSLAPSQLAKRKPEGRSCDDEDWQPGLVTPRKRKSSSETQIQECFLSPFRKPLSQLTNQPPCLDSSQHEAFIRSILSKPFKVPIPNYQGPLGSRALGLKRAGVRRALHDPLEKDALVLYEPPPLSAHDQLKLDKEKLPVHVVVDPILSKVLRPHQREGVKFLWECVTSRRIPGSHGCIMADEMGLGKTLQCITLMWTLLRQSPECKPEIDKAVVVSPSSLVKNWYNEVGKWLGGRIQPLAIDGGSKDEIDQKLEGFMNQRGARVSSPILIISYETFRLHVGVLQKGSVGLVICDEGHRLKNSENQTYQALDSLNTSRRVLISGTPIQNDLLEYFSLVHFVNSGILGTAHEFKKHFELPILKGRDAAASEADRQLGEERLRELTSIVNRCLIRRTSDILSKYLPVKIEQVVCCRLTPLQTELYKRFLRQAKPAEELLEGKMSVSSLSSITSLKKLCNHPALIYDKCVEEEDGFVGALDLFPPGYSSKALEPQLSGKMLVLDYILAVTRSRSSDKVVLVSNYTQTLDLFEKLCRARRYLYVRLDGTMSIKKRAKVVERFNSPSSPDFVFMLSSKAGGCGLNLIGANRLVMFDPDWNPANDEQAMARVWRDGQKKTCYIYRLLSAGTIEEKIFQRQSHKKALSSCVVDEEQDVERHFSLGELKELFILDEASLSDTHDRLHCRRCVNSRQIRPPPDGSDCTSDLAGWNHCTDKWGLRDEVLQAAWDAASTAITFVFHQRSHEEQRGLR
# RAD52 anneal inh – blocks human RAD52 DNA annealing | AID 651710 | P43351 | inhibition, % at 18.7 µM | actives 0.46% (n = 360,000) | recombinant RAD52 DNA annealing, FRET fluorescence;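 active = every replicate showing at least 50% inhibition; inconclusive = mean inhibition at least 50% but not in every replicate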
# NSD2 inh – blocks human histone methyltransferase NSD2. inhibition, % at 12.5 µM. actives 0.54% (n = 310,000). NSD2 peptide methylation, AlphaScreen, 120 min; in the data active = inhibition above about 50%
# N-glyco inh – blocks N-linked glycosylation in D54 reporter cells. D54 ERlucT glycosylation luciferase reporter, 24 h; percent of 100 nM tunicamycin response. reporter increase, % at 12.5 µM. actives 0.23% (n = 360,000). AID 588692;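 active = mean luciferase reporter signal, scaled so untreated is 0 and the glycosylation-blocking control 100, at or above a set limit in every replicate; inconclusive = mean reaches the limit but not every replicate does; inactive = mean below the limit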;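 note: luciferase carries N-glycosylation sites so blocking glycosylation raises the light; 0% = median of neutral control wells and 100% = median of 100 nM tunicamycin wells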
# * = called active by the depositor; ? = inconclusive; . = no result given.
SMILES,Casp6 inh,RAD54 inh,RAD52 anneal inh,NSD2 inh,N-glyco inh
O=C(c1ccc(OC2CCN(Cc3ccccc3O)CC2)cc1)N1CCCCC1,-3,-5,-22,12,-3
Cc1ccc(S(=O)(=O)N(C)C[C@H]2OCCCC[C@@H](C)Oc3ccc(NC(=O)CCCN(C)C)cc3C(=O)N([C@@H](C)CO)C[C@H]2C)cc1,-3,23,51*,.,.
COc1ccc(-c2cc(C(=O)NC(Cc3cc4ccccc4[nH]3)C(=O)O)c(C)o2)cc1OC (stereo not given),48*,.,-9,.,0
O=C(C[C@H]1C[C@@H]2c3cc(NC(=O)CC4CC4)ccc3O[C@@H]2[C@@H](CO)O1)NCC(F)(F)F,-1,-3,-9,.,.
CCN1CCN(CCNC(=O)c2ccc(/C=C3\Sc4ccccc4N(Cc4ccccc4F)C3=O)cc2)CC1,-145,.,85*,2,-5
COc1ccccc1C#Cc1ccc2c(c1)[C@H]1NCC[C@H]1[C@@H](CO)N2,1,.,54*,.,.
COCCNC(=O)C[C@@H]1CC[C@@H]2[C@H](COC[C@H](O)CN2S(=O)(=O)c2ccccc2C)O1,0,1,4,.,.
CCOc1ccc2nc(N3C(=O)C(O)=C(C(=O)c4ccco4)C3c3ccco3)sc2c1 (stereo not given),36*,.,-4,26,0
N#C/C(=C\c1ccc(O)c(O)c1)C(=O)c1ccc(O)c(O)c1,72*,-22,-247,.,-5
COc1ccc(N/C(N)=N/c2nc(C)cc(C)n2)cc1,0,6,-3,-1,6
C[C@H]1CN([C@@H](C)CO)C(=O)c2cccc(NC(=O)c3ccncc3)c2O[C@@H]1CN(C)C(=O)Nc1ccccc1,0,7,6,.,.
CC(C)NC(=O)Nc1ccc2c(c1)C(=O)N([C@H](C)CO)C[C@@H](C)[C@H](CN(C)C(=O)Nc1cccc3ccccc13)O2,-5,-3,3,.,.
CO[C@H]1CN(C)C(=O)c2ccc(NC(=O)C3CC3)cc2OC[C@H](C)N(Cc2cccnc2)C[C@H]1C,-1,-18,2,.,.
CCN(CC)CCCNC(=O)C(C)n1nc(C)c2sc3ccccc3c2c1=O (stereo not given),.,.,.,0,-1
OC[C@@H]1[C@@H](c2ccc(/C=C/c3ccccc3)cc2)[C@H]2CN(Cc3cccnc3)CCCCN12,1,5,44,.,.
CC(=O)c1ccc(OCC(O)CN2CCN(CCN3C(=O)c4cccc5cccc(c45)C3=O)CC2)cc1 (stereo not given),.,.,.,2,56*
CC1CCCCC12NC(=O)N(Cc1cc(=O)n3ccsc3n1)C2=O (stereo not given),42*,1,-22,-124,1
O=C(Nc1nccs1)[C@H]1[C@H](CO)[C@H]2Cn3c(cccc3=O)[C@@H]1N2C(=O)C1CCC1,0,4,4,.,.
C[C@@H]1CN([C@@H](C)CO)S(=O)(=O)c2ccc(C3=CCCC3)cc2O[C@@H]1CN(C)C(=O)c1ccccn1,1,0,-6,.,.
COCC(=O)Nc1ccc2c(c1)C(=O)N(C)[C@H]1CC[C@H](CC(=O)NCC(F)(F)F)O[C@@H]1CO2,-1,-7,-1,.,.
C[C@H](O)C#Cc1ccc2c(c1)O[C@@H](CN(C)Cc1cncnc1)[C@H](C)CN([C@@H](C)CO)S2(=O)=O,.,-4,.,.,.
COc1ccccc1-c1ccc2n(c1=O)C[C@H]1[C@H](CO)[C@@H](C(=O)N(C)C)N(C(=O)c3cccnc3)[C@@H]21,-2,-3,-14,.,.
COc1ccc(-n2c(N)c(C(=O)NCC3CCCO3)c3nc4ccccc4nc32)c(OC)c1 (stereo not given),.,1,.,-29,0
O=[N+]([O-])c1ccccc1C=NNC(=S)NN=Cc1ccccc1[N+](=O)[O-],3,-2,-20,-2,28*
Cc1nn(-c2ccccc2)c(Cl)c1/C=N/Nc1nc2ccccc2[nH]1,-7,.,-10,0,66*
SMILES,Casp6 inh,RAD54 inh,RAD52 anneal inh,NSD2 inh,N-glyco inh
O=C(CCN1C(=O)/C(=C/c2cccs2)SC1=S)N1CCCCC1,2,-7,-129,10,50*
CCC(C(=O)Nc1ccc(C)cn1)c1ccccc1 (stereo not given),.,.,.,1,.
O=S(=O)(c1ccccc1)N1CCCCN2[C@H](CO)[C@H](c3ccc(-c4ccccc4F)cc3)[C@H]2C1,-4,5,52*,.,.
O=C(O)C1CCN(C(=O)c2ccccc2Cl)CC1,.,6,.,0,3
CCS(=O)(=O)N1CCC2(CC1)CN(Cc1ccc3c(c1)OCO3)[C@@H](CO)c1c2c2ccc(OC)cc2n1C,-2,.,-11,.,.
Cc1c(NC(=O)C(C)OC(=O)c2sc3ccccc3c2Cl)c(=O)n(-c2ccccc2)n1C (stereo not given),1,.,3,3,0
Cc1nn(CCc2nc(-c3ccco3)cs2)c2[nH]c(=O)cc(C(F)(F)F)c12,49*,-10,-26,25,0
CCOC(=O)[C@H]1[C@H]2COc3ccc(OC)cc3[C@@H]2N2C(=O)c3cc(OC)c(OC)cc3NC(=O)[C@@]12C,1,15,1,.,31*
COc1ccc(CN(C)C[C@@H]2OCCCC[C@H](C)Oc3ccc(NS(=O)(=O)c4ccc(F)cc4)cc3C(=O)N([C@H](C)CO)C[C@@H]2C)cc1,0,-2,53*,.,.
CN(C)C(=O)C[C@H]1CC[C@H]2[C@@H](COC[C@@H](O)CN2CC2CCOCC2)O1,1,0,-5,.,.
O=C(NCC1CCCO1)C(c1cccs1)N(Cc1cccs1)C(=O)c1ccc(-c2ccccc2)[nH]1 (stereo not given),4,.,-100,1,-1
O=C(COc1ccc(S(=O)(=O)NC2CCCCC2)cc1Cl)NCc1ccc2c(c1)OCO2,40*,-3,-14,0,-3
CC(C)NC(=O)N(C)C[C@@H]1OCCCC[C@@H](C)Oc2ccc(NC(=O)Cc3ccccc3)cc2C(=O)N([C@@H](C)CO)C[C@H]1C,2,7,5,.,.
O=c1c2c(nc3n1CCCCC3)sc1c(O)c(Br)ccc12,-1,-1,0,2,-10
Cc1cc(C)nc(/N=C(\N)Nc2ccc(CC(=O)OC(C)C)cc2)n1,-4,-3,11,.,48*
O=C(/C=C/c1ccco1)Nc1nnc(-c2ccco2)s1,18,.,-24,2,35*
CC1(C(=O)O)CCCN1C(=O)c1cccc(F)c1 (stereo not given),-2,1,-7,1,2
CC(C)(C)CC(C)(C)SSc1n[nH]c(=S)s1,37*,0,-14,-3,-1
CO[C@@H]1CN(C)C(=O)c2ccc(NC(C)=O)cc2OC[C@@H](C)N(C(=O)C2CC2)C[C@@H]1C,-1,6,3,.,.
C[C@@H]1CN([C@@H](C)CO)S(=O)(=O)c2ccc(C#Cc3ccc(F)cc3)cc2O[C@H]1CN(C)C(=O)CN(C)C,3,12,55*,.,.
Cc1cc(C)n(-c2nc(NCC(C)O)c3c4c(sc3n2)CCCC4)n1 (stereo not given),.,-4,.,0,2
